For five molecules, composite z-score, composite Z-score and z-score results are on record in PubChem BioAssay.

One assay concerns the target Albumin (Bos taurus) (UniProt P02769). Kind of assay: compounds binding labelled BSA control protein – biochemical, small-molecule microarray, Alexa647 label, 635/667 nm fluorescence, artefact control for SMM control protein annotation, profiling panel (AID 1118).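 Further: score merges 667 nm emission intensity and signal-to-noise per printed compound spot.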 Conditions: BSA-A647 binding, fluorescence 635 nm, higher = more signal.
Assay [1] in a line: probe aXIP binding to arrayed compounds – biochemical, NeuroSMM set, 635/667 nm fluorescence, primary screen (AID 1119).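 Further: probe is the protein aXip251-270 applied at 1 µg/mL to compound-printed slides; binding of probe to printed compounds measured as 667 nm fluorescence plus signal to noise.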 As to conditions: small-molecule microarray, higher = more signal, called active from +8 up or from −8 down.
A short description of assay [2]: probe aNOTCH3 binding on compound microarray – biochemical, small-molecule microarray, 635/667 nm fluorescence, primary screen (AID 1120).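 Further: probe is a biotin-tagged antibody raised against NOTCH3 rather than NOTCH3 protein; score merges spot fluorescence near 667 nm with spot signal to noise.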 Conditions: higher = more signal.
A short description of assay [3]: probe aNOTCH2 binding on compound microarray – biochemical, small-molecule microarray, 635/667 nm fluorescence, primary screen (AID 1121).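 Further: score merges feature fluorescence read at 667 nm with its signal to noise.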 As to conditions: higher = more signal.
Assay [4] deals with Carbonic anhydrase 2 (Homo sapiens) (UniProt P00918). Kind of assay: compounds binding carbonic anhydrase 2 – biochemical, small-molecule microarray, Alexa647-labelled CAII, profiling panel (AID 1122). As to conditions: CAII-A647 binding fluorescence, higher = more signal.
Assay [5] can be described thus: COS7 lysate on small-molecule microarray, probe aHis, 635 nm (AID 1123).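 Further: z-score combines 667nm fluorescence intensity with signal-to-noise per printed compound spot.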 Conditions: COS7 cell lysate, fluorescence, higher = more signal.
A short description of assay [6]: probe aLAP1 signal on lysate-treated microarray – cell lysate, small-molecule microarray, COS7 lysate, primary screen (AID 1124).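 Further: lysate comes from COS7 cells expressing LAP1 and is applied at 0.3 µg/mL; score merges spot fluorescence near 667 nm with signal-to-noise over triplicate slides.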 Conditions: probe aLAP1, fluorescence, higher = more signal.
The next assay has as its system Sam68 (KHDRBS1). As to the kind of experiment: compounds binding KHDRBS1 protein – biochemical, small-molecule microarray, 635 nm fluorescence, primary screen (AID 1125).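 Further: score merges 667 nm channel intensity with signal to noise over triplicate slides.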 Conditions: higher = more signal.
Assay [7] relates to Chordin-like protein 2 (CHRDL2). As to the kind of experiment: compounds binding chordin-like 2 – biochemical, small-molecule microarray, 635 nm fluorescence, primary screen (AID 1126).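 Further: printed compound slides probed with Chrdl2 protein at 4 µg/mL for 1 h at 4 C; score merges 667 nm emission intensity with signal to noise over three replicate slides.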 As to conditions: fluorescence 635 nm, higher = more signal.
For assay [8], the target named is Concanavalin-A (Canavalia ensiformis) (UniProt P02866). Kind of assay: compounds binding concanavalin A lectin – biochemical, small-molecule microarray, Alexa647 label, 635 nm, artefact control for SMM control protein annotation, primary screen (AID 1127).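 Further: z combines 667 nm emission intensity with signal-to-noise across three replicate slides.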 As to conditions: ConA-A647 binding fluorescence, higher = more signal.
Assay [9] can be described thus: compounds binding Alexa647 anti-His antibody – biochemical, small-molecule microarray, 635 nm fluorescence, artefact control for SMM control protein annotation, primary screen (AID 1128).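 Further: score merges feature fluorescence with signal-to-noise for each printed compound spot.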 As to conditions: higher = more signal.
For assay [10], the system named is Human papillomavirus type 1a E7 protein (residues 1-88). As to the kind of experiment: HPV1a E7 small-molecule binders, primary screen, biochemical, small-molecule microarray, residues 1-88, 635 nm (AID 1129). Conditions: small-molecule microarray binding, fluorescence 635 nm; higher = more signal.
Assay [11] addresses Focal adhesion kinase 1 (Homo sapiens) (UniProt Q05397). As to the kind of experiment: PTK2 protein binding on printed compound slides – biochemical, small-molecule microarray, 635/667 nm fluorescence, BSA, DTT, primary screen (AID 1130).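 Further: composite of spot emission at 667 nm and signal to noise over triplicate slides.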 Conditions: 635 nm fluorescence, higher = more signal.
Assay [12] relates to Fibrinogen (Alexa647-labelled). Kind of assay: Alexa647-fibrinogen binding to printed small molecules – biochemical, small-molecule microarray, 635/667 nm fluorescence, artefact control for SMM control-protein annotation, profiling panel (AID 1131).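 Further: z-score merges 667 nm fluorescence with per-spot signal-to-noise over triplicate slides.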 Conditions: fibrinogen-A647 binding fluorescence, higher = more signal.
Assay [13] addresses Follistatin (Homo sapiens) (UniProt P19883). Kind of assay: FST protein binding to printed compounds – biochemical, small-molecule microarray, 635/667 nm fluorescence, primary screen (AID 1132). As to conditions: 635 nm fluorescence, higher = more signal.
For assay [14], the target named is Fibroblast growth factor 2 (Homo sapiens) (UniProt P09038). Kind of assay: basic fibroblast growth factor binding to printed compounds – biochemical, small-molecule microarray, 635/667 nm fluorescence, primary screen (AID 1133). As to conditions: FGF2, fluorescence 635/667, higher = more signal.
Assay [15] is described as follows: JC-1 mitochondrial potential readout, lung cancer cells – cell-based, A549, JC-1 fluorescence, basal, 24 h, 100 nL, profiling panel (AID 1138).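 Further: A549 lung adenocarcinoma cells under basal conditions with no added stimulus; test concentration not given here.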 As to conditions: higher = more signal.
Another assay concerns Lefty1. As to the kind of experiment: Lefty1 protein binding to printed compounds – biochemical, small-molecule microarray, 635/667 nm fluorescence, primary screen (AID 1139). Conditions: fluorescence 635/667, higher = more signal.
The subject of assay [16] is wheat germ agglutinin (Triticum aestivum), Alexa647-labelled. Kind of assay: Alexa647-WGA lectin binding to printed small molecules – biochemical, small-molecule microarray, 635/667 nm fluorescence, artefact control for SMM control-protein annotation, profiling panel (AID 1140).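 Further: score merges 667 nm feature emission with signal to noise over triplicate slides.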 As to conditions: WGA-A647 binding, 635 nm fluorescence, higher = more signal.
The target in assay [17] is Luciferin 4-monooxygenase (Photinus pyralis) (UniProt P08659). As to the kind of experiment: inhibition of purified Photinus pyralis luciferase – biochemical, luminescence, purified enzyme, 2006 set, primary screen (AID 1141).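 Further: cell-free assay with purified firefly luciferase at 100 ng per well in PBS; test concentration not given here.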 Conditions: purified firefly luciferase, SteadyGlo luminescence, 30 min; higher = more signal, called active from +8 up or from −8 down.

Calls of active or inactive are those of the source.

Focal adhesion kinase 1 (Homo sapiens), sequence (Q05397 whole entry, looked up): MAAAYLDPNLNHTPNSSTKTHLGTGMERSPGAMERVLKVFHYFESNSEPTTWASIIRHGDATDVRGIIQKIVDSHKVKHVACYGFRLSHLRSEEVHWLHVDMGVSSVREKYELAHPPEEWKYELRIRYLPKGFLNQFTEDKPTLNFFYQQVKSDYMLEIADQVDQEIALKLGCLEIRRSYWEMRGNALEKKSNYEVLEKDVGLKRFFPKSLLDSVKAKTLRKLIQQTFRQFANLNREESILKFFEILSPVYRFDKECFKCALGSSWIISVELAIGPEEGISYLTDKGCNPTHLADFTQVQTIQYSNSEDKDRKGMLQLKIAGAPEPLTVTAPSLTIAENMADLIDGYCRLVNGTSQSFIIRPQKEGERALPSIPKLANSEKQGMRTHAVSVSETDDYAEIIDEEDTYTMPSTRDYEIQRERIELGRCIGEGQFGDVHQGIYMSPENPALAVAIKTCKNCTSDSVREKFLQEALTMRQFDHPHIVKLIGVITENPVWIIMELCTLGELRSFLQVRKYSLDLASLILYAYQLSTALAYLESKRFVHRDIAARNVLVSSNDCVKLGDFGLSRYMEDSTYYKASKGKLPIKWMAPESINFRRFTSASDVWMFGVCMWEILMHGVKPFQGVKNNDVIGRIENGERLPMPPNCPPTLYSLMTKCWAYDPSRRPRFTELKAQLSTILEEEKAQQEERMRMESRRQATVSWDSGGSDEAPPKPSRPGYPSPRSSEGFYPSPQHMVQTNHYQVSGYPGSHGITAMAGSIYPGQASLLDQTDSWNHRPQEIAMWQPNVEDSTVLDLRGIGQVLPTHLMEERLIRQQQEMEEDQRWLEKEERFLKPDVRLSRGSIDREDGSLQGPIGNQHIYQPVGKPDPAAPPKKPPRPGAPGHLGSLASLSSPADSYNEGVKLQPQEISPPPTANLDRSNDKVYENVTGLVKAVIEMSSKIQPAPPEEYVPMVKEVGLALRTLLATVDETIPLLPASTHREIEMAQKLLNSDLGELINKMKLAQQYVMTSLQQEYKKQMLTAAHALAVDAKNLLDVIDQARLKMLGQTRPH
Concanavalin-A (Canavalia ensiformis), sequence (P02866 whole entry, looked up): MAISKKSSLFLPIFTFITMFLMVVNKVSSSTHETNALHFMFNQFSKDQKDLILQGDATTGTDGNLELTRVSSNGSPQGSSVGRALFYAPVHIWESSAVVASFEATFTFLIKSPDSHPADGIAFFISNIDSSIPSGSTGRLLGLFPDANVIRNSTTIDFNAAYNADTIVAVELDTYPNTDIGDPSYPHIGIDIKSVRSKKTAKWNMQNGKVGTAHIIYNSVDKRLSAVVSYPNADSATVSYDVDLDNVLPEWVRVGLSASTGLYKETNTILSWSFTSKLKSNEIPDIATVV
Follistatin (Homo sapiens), sequence (P19883 whole entry, looked up): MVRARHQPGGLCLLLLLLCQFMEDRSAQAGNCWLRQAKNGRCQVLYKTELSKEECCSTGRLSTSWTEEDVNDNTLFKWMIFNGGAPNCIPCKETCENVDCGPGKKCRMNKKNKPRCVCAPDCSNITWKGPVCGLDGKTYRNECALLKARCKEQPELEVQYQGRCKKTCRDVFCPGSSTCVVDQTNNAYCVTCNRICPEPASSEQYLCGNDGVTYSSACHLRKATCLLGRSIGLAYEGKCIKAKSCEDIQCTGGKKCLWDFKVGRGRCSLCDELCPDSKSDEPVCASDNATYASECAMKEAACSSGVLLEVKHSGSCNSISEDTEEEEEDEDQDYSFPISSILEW
Luciferin 4-monooxygenase (Photinus pyralis), sequence (P08659 whole entry, looked up): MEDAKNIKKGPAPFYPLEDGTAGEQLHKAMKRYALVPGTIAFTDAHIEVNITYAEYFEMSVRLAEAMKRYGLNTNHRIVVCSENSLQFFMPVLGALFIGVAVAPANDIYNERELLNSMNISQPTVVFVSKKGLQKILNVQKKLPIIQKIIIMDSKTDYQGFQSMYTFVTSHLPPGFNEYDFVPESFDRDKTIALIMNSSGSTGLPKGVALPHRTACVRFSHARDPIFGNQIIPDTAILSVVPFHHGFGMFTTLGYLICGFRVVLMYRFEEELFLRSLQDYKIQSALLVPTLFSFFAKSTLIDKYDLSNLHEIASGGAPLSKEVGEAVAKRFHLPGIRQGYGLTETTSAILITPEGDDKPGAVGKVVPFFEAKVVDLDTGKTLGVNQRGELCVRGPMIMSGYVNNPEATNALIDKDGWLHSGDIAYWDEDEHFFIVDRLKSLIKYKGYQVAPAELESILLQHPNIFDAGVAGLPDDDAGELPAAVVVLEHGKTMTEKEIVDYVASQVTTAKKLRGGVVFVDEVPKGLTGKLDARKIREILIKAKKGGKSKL
Fibroblast growth factor 2 (Homo sapiens), sequence (P09038 whole entry, looked up): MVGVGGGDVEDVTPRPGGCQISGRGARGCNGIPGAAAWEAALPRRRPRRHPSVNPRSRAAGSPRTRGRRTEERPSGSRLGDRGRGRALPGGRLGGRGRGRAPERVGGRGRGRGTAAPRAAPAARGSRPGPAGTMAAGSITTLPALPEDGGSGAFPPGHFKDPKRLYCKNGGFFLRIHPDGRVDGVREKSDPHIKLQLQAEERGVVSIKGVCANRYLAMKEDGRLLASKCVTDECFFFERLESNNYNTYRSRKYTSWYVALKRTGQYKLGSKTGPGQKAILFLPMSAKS
Albumin (Bos taurus), sequence (P02769 whole entry, looked up): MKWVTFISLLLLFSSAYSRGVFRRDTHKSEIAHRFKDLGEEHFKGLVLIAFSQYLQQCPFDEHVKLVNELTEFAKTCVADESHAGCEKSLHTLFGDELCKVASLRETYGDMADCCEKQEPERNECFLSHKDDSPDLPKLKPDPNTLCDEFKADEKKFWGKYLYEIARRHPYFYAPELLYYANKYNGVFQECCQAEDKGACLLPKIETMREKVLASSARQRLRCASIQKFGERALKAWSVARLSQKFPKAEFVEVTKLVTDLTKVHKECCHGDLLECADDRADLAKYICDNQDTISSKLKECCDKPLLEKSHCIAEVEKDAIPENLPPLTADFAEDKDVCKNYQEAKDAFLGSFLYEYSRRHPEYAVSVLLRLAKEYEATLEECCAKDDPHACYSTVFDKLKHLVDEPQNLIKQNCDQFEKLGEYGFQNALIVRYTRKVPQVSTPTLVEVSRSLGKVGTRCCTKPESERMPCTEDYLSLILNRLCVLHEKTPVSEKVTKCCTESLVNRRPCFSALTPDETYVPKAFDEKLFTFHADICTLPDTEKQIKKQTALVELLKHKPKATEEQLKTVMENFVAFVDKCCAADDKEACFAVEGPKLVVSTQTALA

Turning to `CC(C)=C1C(=O)C(c2ccccc2)=C2CN3C(=O)N(CCc4ccccc4)C(=O)[C@]3(Cc3ccccc3)[C@H]21`, the composite z-score with Albumin (Bos taurus) is 0.0673; in assay [2], -0.0209; in assay [3] it was 0.224; in assay [4], 0.204; in [5], 0.572; in assay [6], -0.14. The composite z-score in the assay on Sam68 (KHDRBS1) was -1.59; in [7], -2.04; in assay [8], -1.18; in assay [9] it was 1.39; in assay [10], -0.992; in assay [11], 0.521. The composite z-score is -0.358 in assay [12]; -1.04 in [13]; -0.77 in assay [14]; -0.961 in the assay with Lefty1; -0.112 in assay [16]. The composite Z-score in [1] is 0.548 (inactive). The z-score in [15] was 1.45; in assay [17], 0.451 (inactive).
Regarding `COc1cc2c(cc1OC)CN(C(=O)[C@H]1[C@@H]3C(=O)O[C@@H](c4ccccc4)[C@@H](c4ccccc4)N3[C@@H](c3ccc(O)cc3)[C@]13C(=O)Nc1ccc(C#CC4(O)CCCCCC4)cc13)CC2`, the composite z-score in the assay with Albumin (Bos taurus) amounted to 0.693; in [2], 0.974; in assay [3], 0.286; in [4] it was 0.774; in assay [5], 3.61; in assay [6], 0.876. For the same molecule, the composite z-score was 1.29 in the assay on Sam68 (KHDRBS1); 1.24 in assay [7]; 1.13 in assay [8]; 1.5 in assay [9]; 1.23 in assay [10]; 1.02 in assay [11]. In addition, the composite z-score in assay [12] came out at 0.86; in assay [13], 1.28; in assay [14], 1.71; with Lefty1 it was 0.59; in assay [16], 1.31. The composite Z-score in [1] is 1.04 (inactive). Moreover, the z-score in assay [15] was -1.23; in assay [17] it was -0.409 (inactive).
Turning to `CN1C(=O)C2C=CC(C(O)c3ccc(N(C)C)cc3)N(Nc3ccc([N+](=O)[O-])cc3[N+](=O)[O-])C2C1=O` (stereo not given), the composite z-score with Albumin (Bos taurus) came out at 0.944; in assay [2] it was 0.586; in assay [3], 0.0683; in assay [4] it was 0.729; in [5], 2.72; in assay [6], 1.4. In addition, the composite z-score is 1.21 with Sam68 (KHDRBS1); 0.556 in assay [7]; 0.884 in assay [8]; 1.54 in [9]; 1.23 in [10]; 0.171 in assay [11]. Also, the composite z-score is 1.01 in assay [12]; 1.26 in assay [13]; -0.0151 in assay [14]; -0.375 in the assay on Lefty1; 1.24 in assay [16]. For the same molecule, in assay [1], the composite Z-score was -0.399 (inactive). The z-score in assay [15] is 0.469; in assay [17] it was -1.2 (inactive).
For `C=CCC(OC(C)=O)[C@@H]1[C@@H](N(Cc2cccc3ccccc23)C(=O)Cc2ccc(F)cc2)c2cc(OCCCO)ccc2N1C(=O)Cc1ccc2ccccc2c1` (stereo not given in full), the composite z-score is 0.0257 in the assay with Albumin (Bos taurus); -0.0881 in assay [2]; -0.0194 in assay [3]; -0.117 in assay [4]; 0.293 in [5]; -0.27 in [6]. The composite z-score with Sam68 (KHDRBS1) was -0.146; in [7], -0.214; in [8], -1.5; in assay [9], -0.404; in [10], -0.329; in assay [11], 0.317. Besides, the composite z-score in assay [12] is -0.175; in [13], 0.0802; in assay [14], -0.391; with Lefty1, -0.258; in assay [16], 0.191. The composite Z-score in [1] was -0.227 (inactive). Besides, the z-score is 0.331 in [15] and 0.693 (inactive) in [17].
As to `C=CCNC(=O)[C@H]1[C@@H]2C(=O)O[C@@H](c3ccccc3)[C@@H](c3ccccc3)N2[C@@H](c2ccccc2OCCO)[C@]12C(=O)N(C(=O)OCCOC)c1ccc(C#CCNC(N)=O)cc12`, the composite z-score was 0.676 with Albumin (Bos taurus); 0.0379 in assay [2]; -0.101 in assay [3]; 0.555 in assay [4]; 1.94 in assay [5]; 1.3 in [6]. In addition, the composite z-score with Sam68 (KHDRBS1) is 1.29; in assay [7], -0.246; in assay [8] it was 1.14; in assay [9], 1.26; in assay [10], 1.17; in assay [11] it was 0.409. Further, the composite z-score in assay [12] was 0.742; in assay [13], 0.776; in assay [14], 0.104; in the assay with Lefty1 it was 0.629; in assay [16], 1.11. The composite Z-score in assay [1] is -0.0888 (inactive). In addition, the results for the z-score in assay [15] and in assay [17] were 0.423 and -0.963 (inactive), respectively.
